Experimental data reported in PubChem BioAssay AID1347145 (National Center for Advancing Translational Sciences (NCATS), 2019).
Inconclusive results are not listed. Calls of active or inactive are those of the source. Calls follow the shape of the dose curve; as a rule, active = well fitted inhibition curve with a large enough effect; inconclusive = small, poorly fitted or top-dose-only effect; inactive = no such curve, though single readings can be large or run the other way.

Target: N-terminal Xaa-Pro-Lys N-methyltransferase 1 (Homo sapiens) (UniProt Q9BV86)
Sequence (Q9BV86 whole entry, looked up): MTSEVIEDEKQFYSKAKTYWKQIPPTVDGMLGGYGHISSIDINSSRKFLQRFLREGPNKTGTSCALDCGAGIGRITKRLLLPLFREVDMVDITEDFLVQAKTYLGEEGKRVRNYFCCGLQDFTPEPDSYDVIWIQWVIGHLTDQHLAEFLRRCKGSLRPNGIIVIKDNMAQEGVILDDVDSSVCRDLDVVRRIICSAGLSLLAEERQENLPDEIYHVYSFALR
Experiment: qHTS Assay for Inhibitors of N-terminal methyltransferase 1 (NTMT1): MTaseGlo Assay Confirmatory Screen, Round 1
Conditions: Recombinant NTMT1, MTase-Glo SAH luminescence; series mostly up to 57.1 µM
Outline: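 Luminescence from MTase-Glo conversion of SAH to ATP measured activity after a 30 min RT reaction with 1 µM SPKRIA substrate, 100 µM SAM and 125 nM enzyme. Normalization used no-enzyme and DMSO controls, followed by Hill fitting.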
Potency is read from the fitted curve at half-maximal effect.

Potency, inactive:
Nc1ncnc2c1ncn2[C@@H]1O[C@H](COP(=O)(O)OP(=O)(O)OC[C@H]2OC(O)[C@H](O)[C@@H]2O)[C@@H](O)[C@H]1O (stereo partly specified)
COc1cc2c(NC3CCN(C(C)C)CC3)nc(N3CCC(F)(F)CC3)nc2cc1OCCCN1CCCC1
Nc1nc(Nc2ccccc2)nc2c1ncn2[C@@H]1O[C@@H](CO)[C@H](O)[C@H]1O
COc1cc2c(NC3CCN(C)CC3)nc(N3CCCN(C)CC3)nc2cc1OCCOCCN(C)C
Nc1ncnc2c1nc(N1CCCCC1)n2[C@@H]1O[C@@H]2COP(=O)(O)O[C@H]2[C@H]1O
OC[C@@H]1O[C@@H](n2cnc3c(N[C@H]4CCC[C@@H]4O)ncnc32)[C@H](O)[C@H]1O
CNC(=O)[C@H]1O[C@H](n2cnc3c(NCc4cccc(I)c4)nc(Cl)nc32)[C@@H](O)[C@@H]1O
COc1cc2c(NC3CCN(C)CC3)cc(N3CCCCN(C)CC3)cc2cc1OCCOCCN(C)C
Nc1ncnc2c1ncn2C1CC(O)C(CO)O1 (stereo unspecified)
Nc1[nH]c(=O)nc2c1ncn2C1OC(CO)C(O)C1O (stereo unspecified)
CSc1nc(N)c2ncn([C@@H]3O[C@H](COP(=O)(O)OP(=O)(O)O)C(O)[C@H]3O)c2n1 (stereo partly specified)
Nc1ncnc2c1nc(Cl)n2[C@@H]1O[C@H](CO)[C@@H](O)[C@@H]1O
CCCCC#Cc1nc(NC)c2ncn([C@@H]3O[C@H](CO)[C@@H](O)C3O)c2n1 (stereo partly specified)
COc1cc2nc(N3CCN(C)CC3)nc(NCCC3CC3)c2cc1OC
COc1cc2nc(N3CCCN(C)CC3)nc(N(C)C)c2cc1OC
CNc1nc2c(N)ncnc2n1[C@@H]1O[C@@H]2COP(=O)(O)O[C@H]2[C@H]1O
COc1cc2nc(N3CCOCC3)nc(NC3CC3)c2cc1OC
COc1cc2nc(N(C)C)nc(NC3CC3)c2cc1OC
Cc1cc2nc3c(=O)[nH]c(=O)nc-3n(C[C@H](O)[C@H](O)[C@H](O)COP(=O)(O)OP(=O)(O)OC[C@H]3O[C@@H](n4cnc5c(N)ncnc54)[C@H](O)[C@H]3O)c2cc1C
Nc1nc(F)nc2c1ncn2[C@@H]1O[C@H](CO)[C@@H](O)[C@@H]1O
CC(C)=CCNc1ncnc2c1ncn2[C@@H]1O[C@H](CO)[C@@H](O)[C@H]1O
OCC1OC(n2cnc3c(=S)nc[nH]c32)C(O)C1O (stereo unspecified)
CNc1ncnc2c1ncn2[C@@H]1O[C@H](COP(=O)(O)O)[C@@H](O)[C@H]1O
Nc1nc(Cl)nc2c1ncn2[C@@H]1O[C@H](CO)[C@@H](O)[C@@H]1F
CO[C@@H]1[C@@H]2OP(=O)(O)OC[C@H]2O[C@H]1n1c(Sc2ccc(Cl)cc2)nc2c(N)ncnc21
COc1cc2nc(N3CCN(C)CC3)nc(N3CCOCC3)c2cc1OC
OCCNc1ncnc2c1ncn2[C@@H]1O[C@@H](CO)[C@H](O)[C@@H]1O
COc1cc2c(NC3CCN(CC4CCCCC4)CC3)nc(N3CCCCC3)nc2cc1OCCCN1CCCCC1
CCC(CC)n1ccc2c(C(=O)NCc3c(C)cc(C)[nH]c3=O)cc(C#N)cc21
CC(C)(COP(=O)(O)OP(=O)(O)OC[C@H]1O[C@@H](n2cnc3c(N)ncnc32)[C@H](O)[C@@H]1OP(=O)(O)O)[C@H](O)C(=O)NCCC(=O)NCCS
Nc1ncnc2c1ncn2C1C[C@H](O)[C@@H](CO)O1 (stereo partly specified)
CNc1ncnc2c1ncn2[C@@H]1O[C@H](CO)[C@@H](O)[C@@H]1O
COc1cc2nc(N3CCN(C)CC3)nc(NC3CCN(C)CC3)c2cc1OC
COc1cc2nc(N3CCCN(C)CC3)nc(NC3CCN(C)C3)c2cc1OC (stereo unspecified)

Potency, active:
OC[C@H]1O[C@@H](n2cnc3cncnc32)[C@H](O)[C@@H]1O 13.7 µM
NC[C@H]1O[C@@H](n2cnc3c(N)ncnc32)[C@H](O)[C@@H]1O 19.3 µM
